Among all 5,500 compounds or so, about 2,000 (36%) were called active. Another 18% or so got no clear call; they are omitted. Rule as the data show it: active = normalized growth mostly below about 0.91 (no sharp cut-off); inconclusive = no clear call, values can overlap the other calls; inactive = mostly above about 0.92. Some of the results follow.
Assay: chemical genetic growth profiling, strain panel (AID 1159580);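 also: tested at 20 µM; growth read once vehicle control cultures reached saturation at 30 °C; 1 = growth at the plate median or of vehicle wells; lower values mean less growth of the strain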
Settings: growth OD
[1] = S. cerevisiae deletion strains, locus YCL061C, strain MRC1, stronger effect = lower value
[2] = S. cerevisiae deletion strains, locus YHR030C, strain SLT2, stronger effect = lower value
[3] = S. cerevisiae deletion strains, locus YJL187C, strain SWE1, stronger effect = lower value
[4] = S. cerevisiae deletion strains, locus YDR150W, strain NUM1, stronger effect = lower value
[5] = S. cerevisiae deletion strains, locus YPL055C, strain LGE1, stronger effect = lower value
[6] = S. cerevisiae deletion strains, locus YPL241C, strain CIN2, stronger effect = lower value
[7] = S. cerevisiae deletion strains, locus YAL013W, strain DEP1, stronger effect = lower value
[8] = S. cerevisiae deletion strains, locus YBR229C, strain ROT2, stronger effect = lower value
[9] = S. cerevisiae deletion strains, locus YDL101C, strain DUN1, stronger effect = lower value
[10] = S. cerevisiae deletion strains, locus YDL134C, strain PPH21, stronger effect = lower value
[11] = S. cerevisiae deletion strains, locus YEL061C, strain CIN8, stronger effect = lower value
[12] = S. cerevisiae deletion strains, locus YGR078C, strain PAC10, stronger effect = lower value
[13] = S. cerevisiae deletion strains, locus YHR087W, strain rtc3, stronger effect = lower value
[14] = S. cerevisiae deletion strains, locus YJR043C, strain POL32, stronger effect = lower value
[15] = S. cerevisiae deletion strains, locus YJR075W, strain HOC1, stronger effect = lower value
[16] = S. cerevisiae deletion strains, locus YKL190W, strain CNB1, stronger effect = lower value
[17] = S. cerevisiae deletion strains, locus YLR039C, strain RIC1, stronger effect = lower value
[18] = S. cerevisiae deletion strains, locus YLR058C, strain SHM2 (second series), stronger effect = lower value
[19] = S. cerevisiae deletion strains, locus YLR085C, strain ARP6, stronger effect = lower value
[20] = S. cerevisiae deletion strains, locus YLR262C, strain YPT6, stronger effect = lower value
[21] = S. cerevisiae deletion strains, locus YML094W, strain GIM5, stronger effect = lower value
[22] = S. cerevisiae deletion strains, locus YMR219W, strain ESC1, stronger effect = lower value
[23] = S. cerevisiae deletion strains, locus YMR263W, strain SAP30, stronger effect = lower value
[24] = S. cerevisiae deletion strains, locus YMR307W, strain GAS1, stronger effect = lower value
[25] = S. cerevisiae deletion strains, locus YNL153C, strain GIM3, stronger effect = lower value
[26] = S. cerevisiae deletion strains, locus YNL298W, strain CLA4 (second series), stronger effect = lower value
[27] = S. cerevisiae deletion strains, locus YNL322C, strain KRE1, stronger effect = lower value
[28] = S. cerevisiae deletion strains, locus YNR030W, strain Alg12, stronger effect = lower value
[29] = S. cerevisiae deletion strains, locus YPR135W, strain CTF4, stronger effect = lower value

Measured: normalized growth

OC[C@@H](O)C(O[C@@H]1O[C@H](CO)[C@H](O)[C@H](O)[C@H]1O)[C@H](O)[C@@H](O)CO (some centres undefined)
inactive: S. cerevisiae deletion strains, locus YAL021C, strain ccr4, stronger effect = lower value 0.969 | S. cerevisiae deletion strains, locus YAL026C, strain drs2, stronger effect = lower value 0.99 | S. cerevisiae deletion strains, locus YAL030W, strain snc1, stronger effect = lower value 0.986 | S. cerevisiae deletion strains, locus YBL061C, strain skt5, stronger effect = lower value 0.993 | S. cerevisiae deletion strains, locus YBR009C, strain hhf1, stronger effect = lower value 0.991 | S. cerevisiae deletion strains, locus YBR023C, strain chs3, stronger effect = lower value 0.984 | S. cerevisiae deletion strains, locus YBR171W, strain sec66, stronger effect = lower value 0.98 | S. cerevisiae deletion strains, locus YBR279W, strain paf1, stronger effect = lower value 0.981 | S. cerevisiae deletion strains, locus YCL011C, strain gbp2, stronger effect = lower value 0.995 | S. cerevisiae deletion strains, locus YCL016C, strain dcc1, stronger effect = lower value 0.983 | [1] 0.994 | S. cerevisiae deletion strains, locus YCL069W, strain vba3, stronger effect = lower value 0.99 | S. cerevisiae deletion strains, locus YCR088W, strain abp1, stronger effect = lower value 0.98 | S. cerevisiae deletion strains, locus YDL005C, strain med2, stronger effect = lower value 0.979 | S. cerevisiae deletion strains, locus YDL040C, strain nat1, stronger effect = lower value 0.988 | S. cerevisiae deletion strains, locus YDR001C, strain nth1, stronger effect = lower value 0.99 | S. cerevisiae deletion strains, locus YDR069C, strain doa4, stronger effect = lower value 0.981 | S. cerevisiae deletion strains, locus YDR137W, strain rgp1, stronger effect = lower value 1 | S. cerevisiae deletion strains, locus YDR159W, strain sac3, stronger effect = lower value 0.982 | S. cerevisiae deletion strains, locus YDR195W, strain ref2 0.963 | S. cerevisiae deletion strains, locus YDR297W, strain sur2, stronger effect = lower value 0.987 | S. cerevisiae deletion strains, locus YDR334W, strain swr1, stronger effect = lower value 0.98 | S. cerevisiae deletion strains, locus YDR335W, strain msn5, stronger effect = lower value 0.987 | S. cerevisiae deletion strains, locus YDR392W, strain spt3, stronger effect = lower value 0.992 | S. cerevisiae deletion strains, locus YEL003W, strain gim4, stronger effect = lower value 1.01 | S. cerevisiae deletion strains, locus YEL037C, strain rad23, stronger effect = lower value 0.991 | S. cerevisiae deletion strains, locus YEL061C, strain CIN8 (second series), stronger effect = lower value 0.995 | S. cerevisiae deletion strains, locus YER015W, strain faa2, stronger effect = lower value 0.991 | S. cerevisiae deletion strains, locus YER016W, strain bim1, stronger effect = lower value 0.988 | S. cerevisiae deletion strains, locus YER111C, strain swi4, stronger effect = lower value 0.996 | S. cerevisiae deletion strains, locus YER155C, strain BEM2 (second series), stronger effect = lower value 0.976 | S. cerevisiae deletion strains, locus YFR010W, strain ubp6, stronger effect = lower value 0.975 | S. cerevisiae deletion strains, locus YGL167C, strain pmr1, stronger effect = lower value 0.986 | S. cerevisiae deletion strains, locus YGL173C, strain kem1, stronger effect = lower value 0.981 | S. cerevisiae deletion strains, locus YGL227W, strain vid30, stronger effect = lower value 0.99 | S. cerevisiae deletion strains, locus YGL240W, strain doc1, stronger effect = lower value 0.999 | S. cerevisiae deletion strains, locus YGL253W, strain hxk2, stronger effect = lower value 0.989 | S. cerevisiae deletion strains, locus YHR013C, strain ard1, stronger effect = lower value 0.989 | S. cerevisiae deletion strains, locus YHR027C, strain rpn1, stronger effect = lower value 1 | [2] 0.976 | S. cerevisiae deletion strains, locus YHR079C, strain IRE1, stronger effect = lower value 0.974 | S. cerevisiae deletion strains, locus YHR142W, strain chs7, stronger effect = lower value 0.983 | S. cerevisiae deletion strains, locus YJL092W, strain hpr5, stronger effect = lower value 0.989 | S. cerevisiae deletion strains, locus YJL095W, strain BCK1 (second series), stronger effect = lower value 0.98 | S. cerevisiae deletion strains, locus YJL095W, strain BCK1, stronger effect = lower value 1.03 | S. cerevisiae deletion strains, locus YJL115W, strain asf1, stronger effect = lower value 0.978 | S. cerevisiae deletion strains, locus YJL129C, strain trk1, stronger effect = lower value 0.985 | S. cerevisiae deletion strains, locus YJL154C, strain vps35, stronger effect = lower value 0.991 | S. cerevisiae deletion strains, locus YJL164C, strain tpk1, stronger effect = lower value 0.996 | S. cerevisiae deletion strains, locus YJL166W, strain qcr8, stronger effect = lower value 0.987 | [3] 0.991 | S. cerevisiae deletion strains, locus YJR066W, strain TOR1, stronger effect = lower value 0.926 | S. cerevisiae deletion strains, locus YKL160W, strain elf1, stronger effect = lower value 0.991 | S. cerevisiae deletion strains, locus YKR026C, strain gcn3, stronger effect = lower value 0.985 | S. cerevisiae deletion strains, locus YKR091W, strain srl3, stronger effect = lower value 0.983 | S. cerevisiae deletion strains, locus YLL001W, strain dnm1, stronger effect = lower value 1 | S. cerevisiae deletion strains, locus YLL026W, stronger effect = lower value 0.989 | S. cerevisiae deletion strains, locus YLL041C, strain sdh2, stronger effect = lower value 0.992 | S. cerevisiae deletion strains, locus YLR027C, strain aat2, stronger effect = lower value 0.991 | S. cerevisiae deletion strains, locus YLR113W, strain HOG1, stronger effect = lower value 1.04 | S. cerevisiae deletion strains, locus YLR221C, strain rsa3, stronger effect = lower value 0.994 | S. cerevisiae deletion strains, locus YLR258W, strain gsy2, stronger effect = lower value 0.989 | S. cerevisiae deletion strains, locus YLR262C, strain YPT6 (second series), stronger effect = lower value 1 | S. cerevisiae deletion strains, locus YLR320W, strain mms22, stronger effect = lower value 0.98 | S. cerevisiae deletion strains, locus YLR342W, strain FKS1, stronger effect = lower value 0.987 | S. cerevisiae deletion strains, locus YLR357W, strain rsc2, stronger effect = lower value 0.959 | S. cerevisiae deletion strains, locus YLR370C, strain arc18, stronger effect = lower value 0.994 | S. cerevisiae deletion strains, locus YLR384C, strain iki3, stronger effect = lower value 0.983 | S. cerevisiae deletion strains, locus YML120C, strain ndi1, stronger effect = lower value 0.995 | S. cerevisiae deletion strains, locus YMR058W, strain fet3, stronger effect = lower value 0.99 | S. cerevisiae deletion strains, locus YMR125W, strain sto1, stronger effect = lower value 0.981 | S. cerevisiae deletion strains, locus YMR129W, stronger effect = lower value 0.995 | S. cerevisiae deletion strains, locus YMR205C, strain PFK2, stronger effect = lower value 0.994 | S. cerevisiae deletion strains, locus YMR231W, strain pep5, stronger effect = lower value 0.967 | S. cerevisiae deletion strains, locus YNL071W, strain lat1, stronger effect = lower value 0.985 | S. cerevisiae deletion strains, locus YNL183C, strain NPR1, stronger effect = lower value 0.934 | S. cerevisiae deletion strains, locus YNL209W, strain ssb2, stronger effect = lower value 1.01 | S. cerevisiae deletion strains, locus YNL248C, strain rpa49, stronger effect = lower value 0.991 | S. cerevisiae deletion strains, locus YNL322C, strain KRE1 (second series), stronger effect = lower value 0.986 | S. cerevisiae deletion strains, locus YNR049C, strain mso1, stronger effect = lower value 0.981 | S. cerevisiae deletion strains, locus YOR001W, strain rrp6, stronger effect = lower value 0.989 | S. cerevisiae deletion strains, locus YOR070C, strain gyp1, stronger effect = lower value 0.996 | S. cerevisiae deletion strains, locus YOR080W, strain dia2, stronger effect = lower value 0.981 | S. cerevisiae deletion strains, locus YOR083W, strain WHI5, stronger effect = lower value 0.986 | S. cerevisiae deletion strains, locus YOR106W, strain vam3, stronger effect = lower value 0.988 | S. cerevisiae deletion strains, locus YOR231W, strain MKK1, stronger effect = lower value 0.976 | S. cerevisiae deletion strains, locus YOR265W, strain rbl2, stronger effect = lower value 1 | S. cerevisiae deletion strains, locus YOR270C, strain vph1, stronger effect = lower value 1.01 | S. cerevisiae deletion strains, locus YOR290C, strain snf2, stronger effect = lower value 0.998 | S. cerevisiae deletion strains, locus YPL051W, strain arl3, stronger effect = lower value 1.01 | S. cerevisiae deletion strains, locus YPL078C, strain atp4, stronger effect = lower value 0.997 | S. cerevisiae deletion strains, locus YPL106C, strain sse1, stronger effect = lower value 0.969 | S. cerevisiae deletion strains, locus YPL240C, strain hsp82, stronger effect = lower value 0.988 | S. cerevisiae deletion strains, locus YPL256C, strain CLN2, stronger effect = lower value 0.986

O=C(O)CCC/C=C\C[C@@H]1[C@@H](/C=C/[C@H](O)C2Cc3ccccc3C2)[C@@H](F)C[C@@H]1O
inactive: S. cerevisiae deletion strains, locus YAL040C, strain CLN3, stronger effect = lower value 0.995 | S. cerevisiae deletion strains, locus YCL061C, strain MRC1 (second series), stronger effect = lower value 0.998 | [4] 1.01 | S. cerevisiae deletion strains, locus YDR363W, strain ESC2, stronger effect = lower value 0.993 | S. cerevisiae deletion strains, locus YER002W, strain NOP16, stronger effect = lower value 0.988 | S. cerevisiae deletion strains, locus YNL175C, strain NOP13, stronger effect = lower value 0.982 | S. cerevisiae deletion strains, locus YNL197C, strain WHI3, stronger effect = lower value 0.989 | S. cerevisiae deletion strains, locus YNL224C, strain SQS1, stronger effect = lower value 0.969 | S. cerevisiae deletion strains, locus YOR083W, strain WHI5 (second series), stronger effect = lower value 1.02 | [5] 0.99 | [6] 0.996

Cc1cc(N=CNO)c2ccccc2n1
inactive: [7] 1 | [8] 0.994 | [1] 0.976 | [9] 0.966 | [10] 0.997 | [4] 0.938 | [11] 0.999 | [12] 0.981 | S. cerevisiae deletion strains, locus YGR229C, strain SMI1, stronger effect = lower value 1.01 | [2] 0.869 | [13] 1.04 | [14] 0.959 | [15] 1 | [16] 0.997 | [17] 0.959 | [18] 0.989 | [19] 0.932 | [20] 0.988 | [21] 1.01 | [22] 1 | [23] 0.994 | [24] 1.19 | S. cerevisiae deletion strains, locus YNL128W, strain TEP1, stronger effect = lower value 0.966 | [25] 0.987 | [26] 0.919 | [27] 0.962 | [28] 0.982 | [5] 1.04 | [6] 0.966 | [29] 0.955

COC(=O)c1c(OC)ccc(N=CNO)c1OC
inactive: [7] 1 | [8] 0.982 | [9] 0.993 | [10] 1.01 | [4] 0.962 | [11] 1.01 | [12] 1 | [2] 1.05 | [13] 0.986 | [3] 0.985 | [14] 1 | [15] 0.976 | [16] 1.01 | [17] 1.02 | [18] 1 | [19] 0.999 | [20] 0.997 | [21] 0.993 | [22] 0.999 | [23] 0.926 | [24] 0.94 | [25] 0.989 | [26] 1.03 | [27] 1 | [28] 0.996 | [5] 0.888 | [6] 1.01 | [29] 1.07 | S. cerevisiae strains, strain wild type, stronger effect = lower value 1.03

— PubChem BioAssay AID1159580 (chemical genetic matrix, 2015)
